About 83,000 compounds went through this panel and 20% of them were active in at least one assay; those are over-represented in the sample as a whole.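 The test compound was applied at a single concentration to cells in 96-well plates for 48 hours, and percent growth was recorded.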 Values without a mark were called inactive. Active and inactive are the calls of the source. Rule for the calls: active = growth percent below 10; inactive = the rest.
system: NCI-H522 lung; experiment: NCI-60 one-dose screen, 48 h (100 = growth as untreated, 0 = no growth, -100 = all killed); conditions: 10 µM unless noted

Row | Structure (SMILES) | growth
1 | O=c1c2c3c(sc2nc(N/N=C/c2cn(-c4ccccc4)nc2-c2ccc(Cl)cc2)n1Cc1ccccc1)CCCC3 | 84.7%
2 | COc1cccc(-c2nn(C(C)(C)C)cc2-c2ccnc(NCCCNS(=O)(=O)c3ccc(C)cc3)c2)c1 | 99%
3 | CSc1nc(Nc2cccc(NC(=O)CCl)c2)c(C#N)c(-c2cccc([N+](=O)[O-])c2)n1 | -55.9% (active)
4 | CSc1nc(Nc2cccc(NC(=O)/C(C#N)=C/c3c(Cl)cccc3Cl)c2)c(C#N)c(-c2cccc([N+](=O)[O-])c2)n1 | 38.8%
5 | COc1ccc(-c2nc3ccc(-c4nc5ccc(N6CCN(c7ccccc7)CC6)cc5[nH]4)cc3[nH]2)cc1OC | -33% (active)
6 | COc1ccc(CCNc2nc3c(c(=O)n(Cc4ccc(Br)cc4)c(=O)n3C)n2C)cc1OC | 84.2%
7 | C=CCSSc1ncnc2c1ncn2C1OC(CO)C(O)C1O (stereo not given) | 11.3%
8 | Cc1ccc(NC(=O)C2CCC(CN3CCN(C)CC3)CC2)cc1Nc1nccc(-c2cccnc2)n1 (stereo not given) | 129%
9 | COc1cc(/C=C/c2cc(O)c3cc(C(C)=O)c(=O)oc3c2)cc2c1O[C@]1(C)CC[C@@H](O)C(C)(C)[C@H]1C2 | 67.7%
10 | C=CC(=O)Nc1cccc(Nc2nc(SC)nc(-c3cccc([N+](=O)[O-])c3)c2C#N)c1 | 38.7%
11 | N#C/C(=C\c1ccc(-c2cc(C(F)(F)F)ccc2Cl)o1)c1nc(-c2ccco2)cs1 | 85.3%
12 | COCCNc1ccc2c3c(cccc13)C(=O)N(CCN(C)C)C2=O | -25.6% (active)
13 | C=CC(=O)Nc1cccc(-c2nc(SC)nc(NCc3ccccc3)c2C#N)c1 | 31.2%
14 | COC(=O)c1cccc(NC(=O)c2ccc(-c3cccc(N)c3)o2)c1 | 81.8%
15 | N#Cc1c(-c2ccc(Cl)cc2)nc(N=Nc2c(O)[nH]c3ccc(Cl)cc23)nc1N1CCOCC1 | 93.6%
16 | N#CN1CCC[C@H]1C(=O)N1CCc2c(-c3[nH]nc4ncccc34)cccc21 | -51.7% (active)

system: A549/ATCC NSCLC; experiment: as above; conditions: 10 µM unless noted

Row | Structure (SMILES) | growth
17 | Nc1ccc(S(=O)(=O)O)c2ccc(N=Nc3ccc(N=Nc4ccc(S(=O)(=O)O)cc4)c4ccccc34)c(O)c12 | 99.8%
18 | CSc1ccc(-c2n[nH]nc2-c2cc3ccccc3s2)cc1 | 35%
19 | COc1ccc(C(=O)COc2ccc(/C=C3\COc4ccc(OC)cc4C3=O)cc2)cc1 | 77.9%
20 | COc1cc(C=Nc2oc(-c3ccccc3)c(-c3ccccc3)c2C#N)cc(CN2CCCCC2)c1O | 105%
21 | O=C1CC[C@H](c2ccc(O)c3c2C(=O)[C@@H]2O[C@@H]2C3=O)c2cccc(O)c21 | 87.2%
22 | C#CC(F)(F)[C@]1(O)CC[C@H]2[C@@H]3CCC4=CC(=O)CCC4=C3[C@@H](c3ccc(C(C)=O)cc3)C[C@@]21C | 73.4%
23 | O=C(Cc1ccccc1Nc1c(Cl)cccc1Cl)NN1C(=O)/C(=C/c2ccc(Br)cc2)SC1=S | 99.5%
24 | Cc1nn(-c2cc(=O)[nH]c3ccccc23)c(N)c1C#N | 107%
25 | CCn1c(Cc2ccccc2Nc2c(Cl)cccc2Cl)nnc1SCC(=O)NN1C(=O)/C(=C/c2cc(OC)c(O)c(OC)c2)SC1=S | 60.9%
26 | Cc1cc(C)nc(SC2=C(Nc3cc(Cl)ccc3O)C(=O)N(Cc3ccccc3)C2=O)n1 | 46.6% [30 µM]
27 | CCN(CC)c1ccc(/C=N\NC(=O)/C=C/C=C/c2ccc3c(c2)OCO3)c(O)c1 | 53.3%
28 | N#Cc1cnn(-c2nc3c(Cl)cccc3s2)c1N | 83.6%
29 | COc1ccc(S(=O)(=O)N2CC3(COC3)C2)cc1NC(=O)c1[nH]c(C)c2c1CCCCC2=O | 62.6%
30 | Cn1cc(C(=O)c2nc(-c3c[nH]c4ccc(F)cc34)no2)c2cc(F)ccc21 | 104%
31 | O=C1C=C(OCC=C(Cl)Cl)C(=O)c2ccccc21 | 91.3%
32 | Cc1cc(C)nc(SC2=C(Nc3cccc(Cl)c3)C(=O)N(Cc3ccccc3)C2=O)n1 | 26.4% [30 µM]
33 | O=c1cc(CSc2nnc(-c3ccc(F)cc3)o2)c2ccc3ccccc3c2o1 | 85.5%
34 | CCCn1c(=O)[nH]c(N)c([C@H]2c3ccccc3Oc3[nH]c(=O)n(CCC)c(=O)c32)c1=O | 84.8%
35 | O=C(CCN1C(=O)/C(=C/c2ccc(Cl)cc2)SC1=S)NCCCN1CCOCC1 | 102%
36 | Cc1nc2ccccc2n1C(=O)C[C@@H]1NC(=S)NC1=O | 93.1%

Row | Structure (SMILES) | growth
37 | O=C(N=Nc1c(O)[nH]c2ccc(Br)cc12)c1cc(-c2ccccc2)on1 | 103%
38 | C=C(C)C(=O)Nc1ccc(NC(C)C)cc1 | 112%
39 | CC(O)CN1CC(O)=C(c2nc3ccccc3s2)C1=N (stereo not given) | 116%
40 | O=c1c2c3c(sc2nc(N/N=C/c2cn(-c4ccccc4)nc2-c2ccc(Cl)cc2)n1Cc1ccccc1)CCCC3 | 83.6%
41 | COc1cccc(-c2nn(C(C)(C)C)cc2-c2ccnc(NCCCNS(=O)(=O)c3ccc(C)cc3)c2)c1 | 103%
42 | CSc1nc(Nc2cccc(NC(=O)CCl)c2)c(C#N)c(-c2cccc([N+](=O)[O-])c2)n1 | 95.9%
43 | CSc1nc(Nc2cccc(NC(=O)/C(C#N)=C/c3c(Cl)cccc3Cl)c2)c(C#N)c(-c2cccc([N+](=O)[O-])c2)n1 | 92%
44 | COc1ccc(-c2nc3ccc(-c4nc5ccc(N6CCN(c7ccccc7)CC6)cc5[nH]4)cc3[nH]2)cc1OC | -56.2% (active)
45 | COc1ccc(CCNc2nc3c(c(=O)n(Cc4ccc(Br)cc4)c(=O)n3C)n2C)cc1OC | 90%
46 | C=CCSSc1ncnc2c1ncn2C1OC(CO)C(O)C1O (stereo not given) | 79.7%
47 | Cc1ccc(NC(=O)C2CCC(CN3CCN(C)CC3)CC2)cc1Nc1nccc(-c2cccnc2)n1 (stereo not given) | 114%
48 | COc1cc(/C=C/c2cc(O)c3cc(C(C)=O)c(=O)oc3c2)cc2c1O[C@]1(C)CC[C@@H](O)C(C)(C)[C@H]1C2 | 52.2%
49 | C=CC(=O)Nc1cccc(Nc2nc(SC)nc(-c3cccc([N+](=O)[O-])c3)c2C#N)c1 | 7.62% (active)
50 | N#C/C(=C\c1ccc(-c2cc(C(F)(F)F)ccc2Cl)o1)c1nc(-c2ccco2)cs1 | 108%
51 | COCCNc1ccc2c3c(cccc13)C(=O)N(CCN(C)C)C2=O | 5.73% (active)
52 | C=CC(=O)Nc1cccc(-c2nc(SC)nc(NCc3ccccc3)c2C#N)c1 | 53.4%
53 | COC(=O)c1cccc(NC(=O)c2ccc(-c3cccc(N)c3)o2)c1 | 100%
54 | N#Cc1c(-c2ccc(Cl)cc2)nc(N=Nc2c(O)[nH]c3ccc(Cl)cc23)nc1N1CCOCC1 | 102%
55 | N#CN1CCC[C@H]1C(=O)N1CCc2c(-c3[nH]nc4ncccc34)cccc21 | 3.83% (active)

Reference: PubChem BioAssay (NCI)
